Bioassay records from PubChem.
An excerpt weighted towards active compounds, which were near 1.9% of everything screened.
PERK inh: block of dimerizer-induced PERK translation repression, primary screen, PERK inhibitor project, CHO PERK-DD cells, SEAP luminescence, HTS; inhibition, % at 5.6 µM; 0.17% of 220,000 active; CHO PERK-DD fusion, SEAP luminescence translation reporter; AID 1416, 2008; Eukaryotic translation initiation factor 2-alpha kinase 3 (Homo sapiens), Q9NZJ5;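 active = inhibition above the mean inhibition of all tested compounds plus 3 SD, set separately per screening campaign, cut at about 2.9% in these data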;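 note: PERK kinase domain activated by AP20187 dimerizer at 100 nM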
PABP polyA inh: PABP poly(A) RNA binding inhibitors, primary screen, biochemical, fluorescence polarization, uHTS; inhibition, % at 35 µM; AID 2014, 2009; 1% of 290,000 active;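 note: calls also rest on retests at 20 µM and on dose response follow-up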
Target sequence (P11940 whole entry, looked up): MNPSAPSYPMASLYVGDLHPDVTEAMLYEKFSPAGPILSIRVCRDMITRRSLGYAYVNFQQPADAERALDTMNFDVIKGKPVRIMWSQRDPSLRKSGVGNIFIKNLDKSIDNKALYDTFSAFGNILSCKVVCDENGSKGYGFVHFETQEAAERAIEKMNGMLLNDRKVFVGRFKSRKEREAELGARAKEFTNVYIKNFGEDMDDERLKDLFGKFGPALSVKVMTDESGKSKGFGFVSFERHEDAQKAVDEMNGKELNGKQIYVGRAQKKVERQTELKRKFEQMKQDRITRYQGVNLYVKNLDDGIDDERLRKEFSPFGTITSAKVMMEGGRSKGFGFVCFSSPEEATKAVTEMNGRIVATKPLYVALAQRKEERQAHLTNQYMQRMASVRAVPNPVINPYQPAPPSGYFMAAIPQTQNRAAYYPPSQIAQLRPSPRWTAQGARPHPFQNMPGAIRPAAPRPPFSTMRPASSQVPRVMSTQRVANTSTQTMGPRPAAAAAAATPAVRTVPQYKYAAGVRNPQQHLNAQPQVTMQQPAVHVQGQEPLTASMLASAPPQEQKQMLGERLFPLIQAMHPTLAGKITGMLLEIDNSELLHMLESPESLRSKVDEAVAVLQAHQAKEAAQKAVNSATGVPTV
MLLE-PAM2 inh: inhibitors of PABP1 MLLE–PAM2 peptide binding, primary screen, biochemical, fluorescence polarization, FITC-PAM2, GST-MLLE. 0.36% of 360,000 active. AID 588489, 2011. inhibition, % at 20 µM; in the data active = inhibition above about 35%, passing the limit was not always enough
GRK2 inh: compounds blocking aptamer binding on GRK2 – biochemical, human GRK2, bead flow cytometry, HTS, primary screen | inhibition of aptamer binding, % at 10 µM | 0.59% of 330,000 active | FAM-aptamer displacement from GRK2 | Beta-adrenergic receptor kinase 1 (Homo sapiens), P25098 | AID 488847, 2010;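 active = inhibition of aptamer binding above 40%, roughly 3 SD of noise, on plates passing a quality check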;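 note: median bead fluorescence of bound FAM aptamer so fluorescent compounds give negative values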
eIF4H FP inh: human eIF4H binding inhibitors, primary screen, translation initiation inhibitor project, biochemical, uHTS, fluorescence polarization. Eukaryotic translation initiation factor 4H (Homo sapiens), Q15056. eIF4H fluorescence polarization binding assay. inhibition, % at 35 µM. 0.94% of 290,000 active;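 note: calls also rest on retests at 20 µM and on dose response follow-up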
GRK2 inh confirm: GRK2 aptamer-displacing inhibitors, retest, confirmation, biochemical, cherry pick 1, bead flow cytometry; bead-bound GRK2, FAM-aptamer displacement; 4% of 2,000 active; shares compounds with GRK2 inh; aptamer displacement, % at 10 µM;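 active = aptamer displacement above 40%, near three times the noise of non-fluorescent compounds, on plates passing quality checks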;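 note: negative values mostly reflect intrinsic compound fluorescence rather than true enhancement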
Aptamer quench SP: quenches fluorescent RNA aptamer, GRK2 hit artifact | shares compounds with GRK2 inh | Carboxyfluorescein RNA aptamer on beads, flow cytometry quenching; stronger effect = lower value | fluorescence response (% of DMSO), % at 10 µM | 2,000 tested, under 10 active | AID 504580;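 active = compounds that quench the bead-bound fluorescent RNA probe, cutting fluorescence to under half of the solvent control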;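 note: counterscreen run without GRK2 so only probe quenching by compound is measured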
GRK2 CP2: GRK2 aptamer-displacing inhibitors, hit retest, confirmation, biochemical, cherry pick 2, bead flow cytometry. shares compounds with GRK2 inh. bead-bound GRK2, FAM-aptamer displacement. inhibition of aptamer binding, % at 10 µM. 360 tested, under 10 active. AID 504782, 2011;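 active = inhibition of aptamer binding above 40%, about triple the noise seen with nonglowing compounds, on plates passing quality control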;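 note: negative values mostly come from compounds that fluoresce themselves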
FAM quench CP2: quenches fluorescent RNA aptamer, GRK2 hit artifact; shares compounds with GRK2 inh; carboxyfluorescein RNA aptamer beads, flow cytometry quenching; stronger effect = lower value; fluorescence response vs DMSO, % at 10 µM; 360 tested, under 10 active; AID 588494;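 active = response vs DMSO under 50%, meaning signal dropped by over half, treated as fluorescence quencher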;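 note: labelled aptamer on streptavidin beads without GRK2 as a quench counter-screen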
Of the large screens only hits and unclear results are named; the others gave an inactive call (follow-up assays come after a bar, where shown). Unless noted, the rule behind the calls is not given here.

CCC(C)(C)NC(=O)CN(Cc1cccs1)C(=O)C(=O)Nc1ccc2c(c1)OCCO2	GRK2 inh 74.0 | GRK2 inh confirm inactive | Aptamer quench SP inactive
COc1ccc(C(=O)C2CCCN(Cc3cnc(N4CCOCC4)s3)C2)c(OC)c1 (stereo not drawn)	none
COc1cccc(-n2c(SCC(=O)O)nnc2-c2cccnc2)c1	GRK2 inh 62 | GRK2 inh confirm inactive | Aptamer quench SP inactive
CC[n+]1oc(-c2ccccc2)cc1C	none
CC(=O)c1ccc(OCCCC(=O)NC2=NCCS2)cc1	MLLE-PAM2 inh 39.0 | GRK2 inh confirm inactive | Aptamer quench SP inactive
Cc1ccc(CNC(=O)CC(C)S(=O)(=O)c2ccc3c(c2)NC(=O)C(C)S3)cc1 (stereo not drawn)	none (no result: PERK inh) | GRK2 CP2 inactive | FAM quench CP2 inactive
NC(=O)c1c(NC(=O)c2cccc(N3C(=O)CCC3=O)c2)sc2c1CCCCC2	none (no result: PERK inh)
CN(CCO)C(=O)c1c(NC(=O)c2ccccc2)sc2c1CCCC2	GRK2 inh 42 (no result: PERK inh) | GRK2 inh confirm inactive | Aptamer quench SP inactive
Cc1[nH]nc(-c2cccnc2)c1N=NN(C)C	none (no result: PERK inh, PABP polyA inh, GRK2 inh, eIF4H FP inh)
O=C(NCC1CCCN(C(=O)NCc2ccccc2)C1)c1ccc2c(c1)OCO2 (stereo not drawn)	none | GRK2 inh confirm inactive | Aptamer quench SP inactive
COc1ccccc1S(=O)(=O)Cc1ccc(C(=O)NC(C)c2ccc3c(c2)OCCO3)o1 (stereo not drawn)	none | GRK2 inh confirm inactive | Aptamer quench SP inactive
COc1ccc(CCN2CC(C(=O)N(C)CCOc3ccccc3)CCC2=O)cc1 (stereo not drawn)	none (no result: PERK inh, PABP polyA inh, eIF4H FP inh) | GRK2 inh confirm inactive | Aptamer quench SP inactive
CC(NC(=O)c1ccc(C(C)(C)C)cc1)C(c1cccs1)N1CCOCC1 (stereo not drawn)	GRK2 inh 53 (no result: PERK inh) | GRK2 CP2 inactive | FAM quench CP2 inactive
Cc1cc(=O)oc2cc(OCC(=O)Nc3c(C)n(C)n(-c4ccccc4)c3=O)c(Cl)cc12	none (no result: PERK inh, PABP polyA inh, GRK2 inh, eIF4H FP inh)
O=C(NC1CCCCC1)c1cc(C2CC2)nn1-c1ccccc1	GRK2 inh 89 (no result: PERK inh, PABP polyA inh, eIF4H FP inh) | GRK2 inh confirm inactive | Aptamer quench SP inactive
Cc1nc2c(ccc3c2ccc2nc(C)sc23)s1	none (no result: MLLE-PAM2 inh) | GRK2 CP2 inactive | FAM quench CP2 inactive
COc1ccc(C(=O)C2CCCN(Cc3cnc(N4CCOCC4)s3)C2)cc1F (stereo not drawn)	none | GRK2 inh confirm inactive | Aptamer quench SP inactive
CN(CC(=O)Nc1ccc(N2CCOCC2)cc1)CC(=O)Nc1ccc(C(F)(F)F)cc1	none
CCOc1ccc(NC(=O)CSc2nnnn2-c2ccc(C(N)=O)cc2)cc1	none (no result: PERK inh)
Cc1cc(C)n2nc(SCc3cc(=O)oc4cc(C)c(C)cc34)nc2n1	none (no result: MLLE-PAM2 inh)
Cc1ccccc1NC(=O)c1ccc(Cl)c(NC(=O)c2ccncc2)c1	none
C=CCn1c(Cc2ccccc2)n[nH]c1=S	none
COCCNC(=O)c1c(N)n(-c2ccccc2)c2nc3ccccc3nc12	none | GRK2 inh confirm inactive | Aptamer quench SP inactive
Cc1sc2ncnc(SCC(=O)Nc3ccc(S(=O)(=O)N4CCOCC4)cc3)c2c1C	none (no result: PERK inh, PABP polyA inh, eIF4H FP inh)
CN1C(=O)C(N=Nc2ccc([N+](=O)[O-])cc2)SC1=S (stereo not drawn)	none (no result: PERK inh, PABP polyA inh, GRK2 inh, eIF4H FP inh)
CC(=O)Nc1c2c3c(cccc3n(C)c1=O)C(=O)c1ccccc1-2	none
Cc1c(NC(=O)NC(C)N2C(=O)C3C4C=CC(C4)C3C2=O)c(=O)n(-c2ccccc2)n1C (stereo not drawn)	GRK2 inh 81 | GRK2 inh confirm inactive | Aptamer quench SP inactive
CCN(CC)CCCNC(=S)N(Cc1cccnc1)Cc1cc2cc(C)cc(C)c2[nH]c1=O	none | GRK2 inh confirm inactive | Aptamer quench SP inactive
CN(CCOc1ccccc1)C(=O)C1CCC(=O)N(CCc2ccc(Cl)cc2)C1 (stereo not drawn)	none (no result: PERK inh) | GRK2 inh confirm inactive | Aptamer quench SP inactive
COc1cccc(CN(Cc2cccnc2)S(=O)(=O)c2ccc(-n3cnnn3)c(C)c2)c1	none | GRK2 inh confirm inactive | Aptamer quench SP inactive
COc1ccc(-c2nc3ccccc3c(=O)n2CC(C)C)cc1	GRK2 inh 98 (no result: PERK inh) | GRK2 inh confirm inactive | Aptamer quench SP inactive
O=C(NNc1ccccc1C(F)(F)F)c1sccc1Br	GRK2 inh 99.0 | GRK2 inh confirm inactive | Aptamer quench SP inactive
CN1c2ccccc2C(O)=C(C(=S)Nc2ccccc2)S1(=O)=O	none
COc1ccc(Cl)cc1C(=O)NNC(=O)c1csc(N2CCOCC2)n1	none (no result: PERK inh, PABP polyA inh, eIF4H FP inh)
O=C(COc1ccc(C2SCCS2)cc1)NNC(=O)C(Cl)Cl	GRK2 inh 46 | GRK2 inh confirm inactive | Aptamer quench SP inactive
COc1ccc(C2=NO[C@@H]3C(=O)N(c4cccc(C)c4C)C(=O)[C@H]23)cc1OC	none | GRK2 CP2 inactive | FAM quench CP2 inactive
Cc1ccc2sc(C)[n+](CCO)c2c1	GRK2 inh 100.0 | GRK2 inh confirm inactive | Aptamer quench SP inactive
O=C(CNC(=O)c1ccccc1F)N/N=C/c1ccc2c(c1)OCO2	GRK2 inh 82 (no result: PERK inh) | GRK2 inh confirm inactive | Aptamer quench SP inactive
S=C(NCc1ccncc1)Nc1ccc(Br)cc1Cl	none (no result: PERK inh)
Cc1ccc(C(=O)NCCCNC(=O)COc2ccc(C)c(C)c2)cn1	none (no result: PERK inh)
COc1ccc(CNC(=O)C2CCCN(Cc3nc(-c4cccc(C)c4)oc3C)C2)cc1 (stereo not drawn)	none | GRK2 inh confirm inactive | Aptamer quench SP inactive
COc1ccccc1CN1CC(C(=O)NCCc2ccccc2Cl)CCC1=O (stereo not drawn)	GRK2 inh 76 (no result: PERK inh) | GRK2 inh confirm inactive | Aptamer quench SP inactive
CCOc1ccc2nc(Nc3nc(CSc4nnnn4-c4ccccc4)cc(=O)[nH]3)nc(C)c2c1	none
Cc1ccc(NC(=O)CNC(=O)C2CCCCC2)nc1	GRK2 inh 63.0 (no result: PERK inh, PABP polyA inh, eIF4H FP inh) | GRK2 inh confirm inactive | Aptamer quench SP inactive
O=C(O)C1C2C=CC(C2)C1C(=O)Nc1ccc2c(c1)OCCO2 (stereo not drawn)	none | GRK2 CP2 inactive | FAM quench CP2 inactive
NNC(=O)c1ccccc1-n1cccc1	none | GRK2 CP2 inactive | FAM quench CP2 inactive
